Pf Dd2 growth – inhibitors of Plasmodium falciparum Dd2 growth. Potency, µM (doses to about 28.9 µM), inactives show at the highest dose activity, negative = inhibition, most hits filed as inhibitors. P. falciparum Dd2 growth, SYBR Green, 72 h. hit rate 4.3% among 120,000. AID 1347417; active means well fitted inhibition curve with a large enough effect;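 further: plate controls were DMSO vehicle for no effect and reference drug for full effect; nearly all actives have a fitted effect of over 65% in size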
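Readout: SYBR Green fluorescence, 485 nm excitation, 535 nm emission, after ~16 h lysis at 37C. Before that, Dd2-infected red cells (2.5% hematocrit) grew 72 h with compound, 29 uM top final concentration.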
* marks the source's active call; other numbers are inactive results; i = inactive; [ ] = another dose, or the depositor's remark. This excerpt belongs to a sample that is enriched for hits. Potency means the concentration at half of the fitted maximal effect.

SMILES | Pf Dd2 growth
Cc1ccccc1CN1C(=O)c2ccccc2S(=O)c2ccc(C(=O)N3CCOCC3)cc21 (stereo not given) | i
COc1ccc([S+](=O)([O-])c2nnn3c2nc(NCc2ccncc2)c2ccccc23)cc1 | -15%
CCOCC(=O)N1CCCCCCNC(=O)[C@@H]2C[C@@H](c3nc(-c4cccnc4)no3)C[C@@H]21 | -4%
Cc1cccc2nc(-c3ccccn3)c(Nc3ccc(F)cc3)n12 | 3.2µM*
O=C(NCCC1=CCCCC1)c1cn(CCCc2ccccc2)nn1 | -10%
CNC(=O)c1cc(-c2cccnc2)cc2c1OCCN2Cc1cccnc1 | i
CCOC(=O)c1ccccc1NC(=O)C1CCN(c2ncnc3c2nc2n3CCCCC2)CC1 | -7%
CC(=O)N1CC2(CCN(Cc3cccc(C(N)=O)c3)CC2)Cc2ccccc21 | -17%
Cc1cccc(-n2cc(CN3CCCC(C)(O)C3)c(-c3cccc(F)c3)n2)c1 (stereo not given) | 8.9µM*
OC1(c2csc(CN3CCc4ccccc4C3)n2)CCN(CC2CCCCC2)CC1 | 3.2µM*
Cc1cnc(NC(=O)c2ccc3c(c2)OCCN(Cc2ncccn2)C3)s1 | i
C=Cc1ccc(CSc2nc(-c3ccc(C)cc3)nc3c2Cc2c(CO)cnc(C)c2O3)cc1 | 2.8µM*
Cc1nc(-c2cn(C3CCCN(C(=O)c4cccc(Cl)c4)C3)nn2)no1 (stereo not given) | i
COc1ccc2c(c1)-c1nc(NC(=O)c3ccccc3F)sc1CC2 | -16%
COc1ccc(CN2C(=O)[C@@H]3C[C@@H](O)CN3C3(CN(Cc4ccncc4)C3)C2=O)cc1 | 6%[44.1 µM]
COc1ccccc1-c1ccc(CN)cc1 | -27%[44.1 µM]
CCCCN(CC)CCCNC(=O)Cn1ncc2c3ccccc3n(C)c2c1=O | i
O=C(c1ccoc1)N1CCN(C(=O)c2nnn3c2COC(c2ccccc2)C3)CC1 (stereo not given) | i
O=C1NCN(Cc2ccc(Cl)cc2)C12CCN(Cc1ccccn1)CC2 | -15%
C[C@@H](NC(=O)N1CCOC[C@H]1c1ncc(-c2ccc(Cl)cc2)[nH]1)c1ccccc1 | 13µM*
c1cc(-c2nc(C3CCOC3)nn2Cc2ccc3c(c2)OCO3)[nH]n1 (stereo not given) | -12%
CCOC(=O)N1CCc2c(sc3c2c(=O)n(Cc2ccccc2)c(=O)n3Cc2c(F)cccc2Cl)C1 | 3.2µM*
N#Cc1cccc(CN2C[C@H](O)C[C@H]2c2nc(-c3cccc([N+](=O)[O-])c3)no2)c1 | -20%[44.1 µM]
O=C(NCC1Cn2cccc2C(=O)N1Cc1ccccc1)NC1CCCC1 (stereo not given) | -14%
Cc1ccc(NC(=O)c2cc(-c3ccc(Br)s3)nc3ccccc23)cc1F | -22%
SMILES | Pf Dd2 growth
O=C(c1cc(-c2ccc(Br)cc2)n[nH]1)N1CCN(S(=O)(=O)c2ccc(Br)cc2)CC1 | 8.9µM*
COCCO[C@H]1C(=O)N(C2CCN(C(=O)Nc3ccccc3)CC2)[C@H]1c1ccncc1 | 1%
CCCCOC(=O)c1ccc(Nc2nnc(-n3nc(C)cc3C)c3ccccc23)cc1 | -10%
COCc1cc(=O)n(CC(=O)Nc2ccc(Br)cc2F)c(N2CCOCC2)n1 | 7%
CCOc1ccc(C2C(C(=O)Nc3ccccc3OC)=C(C)Nc3c(C(=O)Nc4cccc(C)c4)cnn32)cc1 (stereo not given) | 4µM*
Cc1noc(C)c1S(=O)(=O)N1CCOCCNC(=O)[C@@H]2CCC[C@@H]21 | -13%
CCOC(=O)c1cc(-c2ccccc2)n(CC(=O)Nc2ccc(CC)cc2)c1C | i
O=C1CC(c2ccccc2)N(C(=O)C2CC2)CCCN(C(=O)c2ccc3ccccc3n2)CCN1 (stereo not given) | -13%
CCCNC(=O)NC[C@@H]1C=C(C)[C@H](Cc2nc3nc(OC)ccc3[nH]2)C[C@H]1C(C)C | 10µM*
CC(C)Oc1ccc(CNC(=O)C(C)C2CCOCC2)cc1 (stereo not given) | 23%
O=C1NC2(CCCN(Cc3ccncc3)C2)COc2ccccc21 (stereo not given) | -21%[44.1 µM]
COC[C@H]1C[C@@H](NS(=O)(=O)c2ccc(F)cc2)[C@H](O)[C@@H]1O | 9%[44.1 µM]
O=C1NC2CCCCC2=C1CC(=O)N1CCOCC1 (stereo not given) | -16%
Cc1ccnc(NC(=O)C2c3ccccc3C(=O)N(CC(C)C)C23CCCC3)c1 (stereo not given) | 5µM*
CN1C[C@@H](NC(=O)c2ccc(F)cc2)C[C@H]1c1nc(-c2ccccc2)no1 | 11µM*
Cc1ccc(-n2cc(CN3CCC(CCO)CC3)c(-c3cccc(C)c3)n2)cc1 | 10µM*
CCOC(=O)C1=C(C)N=C2SC=C(CC(=O)Nc3ccc(C)c(C)c3)N2C1c1cccc(OC)c1 (stereo not given) | 8.9µM*
COc1cccc(N2CC(C(=O)N3CCC(C#N)CC3)NC2=O)c1 (stereo not given) | -5%[44.1 µM]
Cn1nccc1C(=O)N1CCCC(c2noc(COc3ccccc3)n2)C1 (stereo not given) | -21%
O=C(c1cc(-c2ccccc2)n[nH]1)N1CCc2c(nc(-c3ccc(F)cc3)[nH]c2=O)C1 | -18%
COc1cc2c(cc1OC)C(C[C@H]1CN(S(=O)(=O)c3ccc(C#N)cc3)CC[C@H]1CC(=O)O)=NCC2 | -8%
Cc1cnc(CC2CCN(C(=O)NC(C)C)C2)n1C1CC1 (stereo not given) | -19%
CCNc1nccc(N2CCC(CC(=O)NCCCOC)CC2)n1 | 5%
O=C(O)CCC(=O)NC1CC2(CCN(Cc3ccncc3)CC2)c2ccccc21 (stereo not given) | 38%
O=S(=O)(c1ccccc1)N1CCC(NCC2(O)CNCCOC2)CC1 (stereo not given) | 2%
SMILES | Pf Dd2 growth
FC(F)(F)c1ccc(-c2noc([C@@H]3Cc4nc[nH]c4CN3Cc3cc4ccccc4o3)n2)cc1 | 8.9µM*
Cn1nc(C2CCCN2)c2c(C(=O)N3CCOCC3)cc(C3CC3)nc21 (stereo not given) | 0%
c1cc(-c2nc3c(c(NCc4cn5c(n4)SCC5)n2)CCNCC3)ccn1 | -3%
O=C(NC[C@H]1O[C@@H](CO)[C@@H](O)[C@H]1N1CCN(c2ccc(F)cc2)CC1)c1ccccc1 | -2%
O=C(O)c1ccc2c(c1)CC(=O)N2Cc1ccc(F)cc1 | i
O=C(NC[C@H]1O[C@@H](CC(=O)N2CCN(c3ccccc3)CC2)[C@H](O)[C@@H]1O)c1ccc(F)c(Cl)c1 | 17%
CC(C)(C)CC(=O)NC[C@H]1OC[C@@H](NC2CCC(F)(F)CC2)[C@@H]1O | 24%[44.1 µM]
COc1ccc2[nH]cc(CCN=C(NC(=O)c3cccc(Cl)c3)Nc3nc(C)cc(C)n3)c2c1 | 8.9µM*
Cc1cc(C)n(CCC(=O)N2CCc3c(c(C(=O)N4CCOCC4)nn3CCc3ccccc3)C2)n1 | -20%
Cc1cccc(-c2ccc3c(c2)C(=O)N2CC[C@H](NC(=O)c4cnccn4)C[C@H]2C(=O)N3)c1C | -27%
COc1ccc([C@H]2C[C@@H](O)[C@@H](O)[C@@H]2NC(=O)c2ccc(C(F)(F)F)cc2)cc1 | -19%[44.1 µM]
C=CCc1ccccc1OCC(O)CN1CCN(c2ccccc2)CC1 (stereo not given) | -20%
CC(C)CN1C(=O)COC[C@@H]1[C@H](O)c1ccc(NC(=O)CC(C)(C)C)cc1 | -16%[44.1 µM]
CNC(=O)c1cccc(-c2cnc(Nc3cccc(C(F)(F)F)c3)c3c2CCO3)c1 | i
COc1cccc(CCC(=O)NCCC2CCN(C(=O)Nc3ccc(F)cc3F)CC2)c1 | -25%
Cc1nc2c(c(-c3ccc(Cl)cc3)n1)CCN(C(=O)c1ccccc1)CC2 | -17%
COc1ccc(NC(=O)c2sc3nc(-c4ccc(OC)cc4)cc(C(F)(F)F)c3c2N)cc1 | 29%
COc1cccc(CN2C(=O)C3(SCC(=O)N3c3cc(C)cc(C)c3)c3ccccc32)c1 (stereo not given) | i
CCOCC(=O)N1CCC2(CC1)CN(C1CCC1)CC2COC (stereo not given) | i
CCOC(=O)c1ccc(Nc2nc3nonc3nc2Nc2cccc(C)c2C)cc1 | 1.1µM*
COCCCNC(=O)c1cc2c(=O)[nH]c(C)cn2n1 | 21%
CCn1cc(C(=O)N2CCN(c3ccccc3F)CC2)c(=O)c2cc(S(=O)(=O)N(C)C)ccc21 | 39%
